Experimental findings from publication PMC4552634, “A New Set of Chemical Starting Points with Plasmodium falciparum Transmission-Blocking Potential for Antimalarial Drug Discovery” (PLoS ONE, 2015) are described below.

The % Inhibition is the relative decrease from the control value, in per cent.

Out of some 13,000 compounds screened, about 3,200 (25%) showed an effect of 50% or more. The list shows a part of the results.

This test has as its system P. falciparum stage V gametocytes. Also noted: BacTiter-Glo ATP luminescence viability of purified stage V gametocytes in 384-well plates, per cent inhibition versus DMSO. The note with it: 48 h, 5 µM; inhibitor.
As for `CC(C)(CNC(=O)[C@H]1CCCN1)c1nc(-c2ccc(Cl)c(O)c2)c(-c2ccncc2)[nH]1` [TCMDC-141060], the “% Inhibition” value was -63.79%.
With `Cc1cc2cc(NC(=O)Nc3ccnc4ccccc34)ccc2n1C` [TCMDC-139291] the figure was -17.26%; with `O=C(Nc1cccc(-c2csc(-c3nc4ccccc4[nH]3)c2)c1)c1ccncc1` [TCMDC-132402], 13.78%.
Turning to `CC(C)(C)c1ccc(-c2ccccc2CNC(=O)c2cccc(O)c2)cc1` [TCMDC-136181], the “% Inhibition” value is 21.07%.
Under `Cc1cc(N2CCNCC2)c2cc(NC(=O)Nc3ccc(Cl)c(Cl)c3)ccc2n1` [TCMDC-139533] stands 55.92%; under `O=S(=O)(NCCN1CCCC1)c1cccc(-c2cccc(CNCc3ccc(F)cc3)c2)c1` [TCMDC-132276], 98.39%; under `CC(C)c1cn2c3c(cc(C(=O)N[C@@H](Cc4ccccc4)[C@H](O)CNC4CCCCC4)cc13)N(C)S(=O)(=O)CC2` [TCMDC-135533], 94.75%.
With `O=C(NCCSCc1c(F)cccc1Cl)c1cnc2c(c1)nc(-c1cnc(-c3ccccc3)[nH]1)n2CCc1cnc[nH]1` [TCMDC-139691] the figure was -6.07%; with `Cc1ccc(-n2c(C)cc(C(=O)CN3C(=O)NC(Cc4ccccc4)C3=O)c2C)cc1` (stereo not drawn) [TCMDC-123563], -21.41%.
As to `CCN(CC)CCN(Cc1ccc(-c2ccc(C(F)(F)F)cc2)cc1)C(=O)Cn1c(CCc2cccc(F)c2F)nc(=O)c2ccc(F)cc21` [TCMDC-141095], the “% Inhibition” value was 68.69%.
Under `CC(C)CNc1nc(N)nc2ccc3c(ccn3CC(C)C)c12` [TCMDC-137731] stands 87.39%.
Under `CC(C)CN1CCCN(Cc2cccc(NC(=O)c3cc4ccccc4s3)c2)CC1` [TCMDC-141869] stands -90.88%.
Turning to `Oc1ccc2[nH]c(-c3cccc(F)c3)nc2c1CN1CCC(N2CCCC2)CC1` [TCMDC-136357], the “% Inhibition” value is on record as -60.35%.
Under `CCOC(=O)c1cc(C(=O)NCCCCN2CCC(c3ccc4c(c3OC)CCCC4)CC2)ccc1-c1ccc(C(F)(F)F)cc1` [TCMDC-138739] stands 73.05%; under `CCOc1ccc(-c2cc3nc(C4CCNCC4)c(C(=O)Nc4ccc(C)cc4Cl)cn3n2)cc1` [TCMDC-125296], 121.3%; under `CN(C)CCCOc1ccc(CN2CC[C@H](NC(=O)c3ccc(Cl)c(Cl)c3)C2)c2ccccc12` [TCMDC-140267], 76.67%.
Under `Cc1onc(-c2c(F)cccc2Cl)c1C(=O)Nc1ccccc1I` [TCMDC-125644] stands -7.209%; under `FC(F)(F)c1cc(Nc2ncnc3ccc(Br)cc23)ccc1OCc1ccccc1` [TCMDC-131923], 9.607%; under `O=C(Nc1cccc(CN2CCN(C(=O)c3ccccc3)CC2)c1)c1ccco1` [TCMDC-136321], -15.6%.
In the case of `Cc1cc(NC2CCCC2)nc(Nc2ccc(F)cc2)n1` [TCMDC-133472], the “% Inhibition” value was 46.74%.
Take `COc1ccc(Cc2cnc3nc(N)nc(N)c3c2C)cc1OC` [TCMDC-138057]: the “% Inhibition” value is 6.807%.
With `c1cc(CN2CCN(CCN3CCOCC3)CC2)cc(-c2cccc(-c3nc4ccccc4[nH]3)c2)c1` [TCMDC-133922] the figure was -15.36%; with `O=C(NCCCCN1CCC(c2ccc3c(c2OCc2ccccn2)CCCC3)CC1)c1ccc(NC(=O)c2ccc(Cl)cc2)cc1` [TCMDC-138720], 101.6%; with `Cc1nc(N)nc(N)c1OCCCCCCOc1ccccc1` [TCMDC-131354], -4.555%.
`CCNCc1ccc(-c2cc3ncnc(Nc4ccc(OCc5cccc(F)c5)c(Cl)c4)c3s2)[nH]1` [TCMDC-135542]: the “% Inhibition” value was -36.05%.
With `CC1CCCC(NC(=O)CCOc2ccccc2)C1` (centres unmarked) [TCMDC-139363], the “% Inhibition” value is on record as 13.69%.
With `CCC(CSC1CCCCC1)N(C)CCN(C)C(CC)CSC1CCCCC1` (stereo not drawn) [TCMDC-131456] the figure was 101.8%.
With `O=c1cc(NCCCNCc2cc3c(Cl)cc(Cl)cc3[nH]2)[nH]c2ccccc12` [TCMDC-139789] the figure was 2.174%.
Under `CC(C)CNCc1ccc(-c2ccc(CN(CCCN3CCN(C)CC3)C(=O)/C=C/c3ccccc3)cc2)cc1` [TCMDC-140546] stands 104.5%; under `COc1ccc(CNc2ccnc3cc(OC)ccc23)cc1` [TCMDC-139267], 1.914%; under `Cn1c(N)c(C(=O)CSc2ncc(-c3ccc(F)cc3)n2Cc2ccccc2)c(=O)n(C)c1=O` [TCMDC-125101], 12.63%.
For the compound `Cc1[nH]c(C)c(-c2ccc(-c3ccc(OC(F)(F)F)cc3)nc2)c(=O)c1Cl` [TCMDC-135677], the “% Inhibition” value was determined as 60.39%.
Consider `Cc1cc(NC2CCCC2)nc(Nc2ccccc2C)n1` [TCMDC-133473], for which the “% Inhibition” value is reported as -0.2818%.
Under `CN(C)CCOc1ccc(-c2cc(-c3ccc(Cl)c(O)c3)c(-c3ccncc3)[nH]2)cc1` [TCMDC-141255] stands -84.18%.
For the compound `CCCC1N=C(N)N=C(N)N1c1ccc(CC)cc1` (centres unmarked) [TCMDC-131300], the “% Inhibition” value is on record as -2.095%.
For `O=S(=O)(Nc1cccc(CCN2CCC(N3CCCCC3)CC2)c1)c1cccc2ccccc12` [TCMDC-134069], the “% Inhibition” value came to 73%.
For `COC(=O)c1ccc(CC(C)NCC(O)c2ccc(C(O)CNC(C)Cc3ccc(C(=O)OC)cc3)cc2)cc1` (stereo not drawn) [TCMDC-131545], the “% Inhibition” value was found to be 100.9%.
Under `CCCOC(=O)c1ccc(OCCCON2C(N)=NC(N)=NC2(C)C)cc1` [TCMDC-131715] stands 8.227%; under `Cc1cc(NN=Cc2ccc(Cl)cc2)c2ccccc2n1` [TCMDC-123979], 12.17%.
With `Cc1cc(CNCCCCCCNCc2ccc(-c3ccccc3)cc2)ccc1O` [TCMDC-140412] the figure was 99.09%.
Regarding `O=C(Nc1cccc(-c2ccc(-c3nc4cc(C(F)(F)F)ccc4[nH]3)s2)c1)c1cccnc1` [TCMDC-136922], the “% Inhibition” value came to 0.1958%.
With `Fc1ccccc1COc1ccc(Nc2ncnc3ccc(-c4nnc(C(F)(F)F)o4)cc23)cc1Cl` [TCMDC-138161] the figure was 24.13%.
Take `Fc1ccc2nc(-c3ccc(-c4cccc(CN5CCN(CCN6CCOCC6)CC5)c4)cc3)[nH]c2c1` [TCMDC-133936]: the “% Inhibition” value is given as -11.53%.
Under `CC(C)(C)c1ccc(CNCC(C)(C)c2nc(-c3ccc(Cl)c(O)c3)c(-c3ccnc(N)n3)[nH]2)cc1` [TCMDC-141165] stands 3.988%; under `Cc1ccc(NC(=O)c2cccc(CN3CCCN(CC4CCCCC4)CC3)c2)cc1F` [TCMDC-135958], -34.77%.
Under `O=C(Cc1cccc(Cl)c1)Nc1ccc(N2CCC(NCc3ccc4ncccc4c3)CC2)cc1` [TCMDC-124660] stands 24.81%; under `c1cc(CNCC2CCCO2)cc(-c2csc(-c3nc4ccccc4[nH]3)c2)c1` (stereo not drawn) [TCMDC-133108], -15.46%; under `CC(C)(C)OC(=O)NCc1ccc(Nc2nnc(-c3cccc(OCC(=O)NCc4cc(C(F)(F)F)cc(C(F)(F)F)c4)c3)o2)cc1` [TCMDC-134993], 101.9%.
With `O=C(Nc1ccc(-c2ccc(-c3nc4ccccc4[nH]3)s2)cc1)c1ccncc1` [TCMDC-136954] the figure was 11.16%; with `CN1CCN(CCCCNc2c3ccccc3nc3ccccc23)CC1` [TCMDC-137479], 105.4%; with `COc1cc(C(F)(F)F)c2cc(CNCCCNc3nc4ccccc4[nH]3)[nH]c2c1` [TCMDC-140014], 33.56%.
As to `O=C(O)C(F)(F)F.c1ccc(CNCc2cccc(-c3ccc(-c4nc5ccccc5[nH]4)s3)c2)cc1` [TCMDC-132714], the “% Inhibition” value came out at 15.98%.
As for `COc1cc2nc(Nc3ccc(C)cc3)nc(Nc3ccc(C)cc3)c2cc1OC.Cl` [TCMDC-138540], the “% Inhibition” value is given as 91.22%.
As for `Nc1nc(N)c2c(Cc3ccc(Br)cc3)cccc2n1` [TCMDC-137800], the “% Inhibition” value amounted to 14.7%.
With `O=C(Nc1ccc2c(c1)OCO2)NC1CCN(c2ccnc(NCc3ccc(F)cc3)n2)CC1` [TCMDC-133635], the “% Inhibition” value stood at 26.57%.
Consider `CCOc1ccc(-c2n[nH]c(C(F)(F)F)c2-c2ccccc2OC)c(O)c1` [TCMDC-124564], for which the “% Inhibition” value worked out at -16.08%.
Under `CCNc1cc(C)nc(Nc2ccc(C)cc2)n1` [TCMDC-134007] stands 5.581%.
With `Cc1cc(N(C)C)nc(Nc2ccc(NC(=O)c3ccccc3F)cc2)n1` [TCMDC-124725] the figure was 4.015%; with `CCCNCc1ccc(-c2ccc(CN(CCOC)C(=O)/C=C/c3ccccc3C)cc2)nc1` [TCMDC-141546], 40.67%.
With `COCCOc1cccc(CN2CCC(c3cc4nc(C)cc(C(F)(F)F)n4n3)C2)c1` (centres unmarked) [TCMDC-134506] the figure was -5.307%; with `O=C(/C=C/c1ccc(Cl)c(Cl)c1)NCC1CCN(Cc2ccc(O)cc2)CC1` [TCMDC-141740], 34.51%; with `CN1CC=C(c2c[nH]c3ccc(C(=O)c4nccs4)cc23)CC1` [TCMDC-137277], 17.28%.
Regarding `C[C@H](Cc1ccc(C[C@@H](C)NC[C@H](O)c2cccc(Cl)c2)cc1)NC[C@H](O)COc1ccccc1` [TCMDC-131549], the “% Inhibition” value turned out to be 104.7%.
With `c1cc(CNc2ncc(-c3ccsc3)c(-c3nccs3)n2)ccn1` [TCMDC-125371] the figure was 35.87%; with `Fc1ccc(-c2nc(NCc3cccc(C(F)(F)F)c3)nn2-c2cccc(C(F)(F)F)c2)cc1C(F)(F)F` [TCMDC-133542], -57.69%.
